In PubChem BioAssay (NCATS):
Records with an inconclusive call do not appear. Values without a mark were called inactive. Active and inactive are the calls of the source. Calls follow the shape of the dose curve; as a rule, active = well fitted inhibition curve with a large enough effect; inconclusive = small, poorly fitted or top-dose-only effect; inactive = flat fitted curve, though single readings scatter.

tested on: CP203; assay: qHTS profiling for inhibitors of Plasmodium falciparum proliferation (AID 504749); also: nearly all actives have a fitted effect of over 60% in size;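 as to activity, negative = inhibition: 0% = DMSO vehicle and full inhibition = artemisinin control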; conditions: P. falciparum in erythrocytes, SYBR Green DNA, 72 h; series mostly up to 28.7 µM; activity, negative = inhibition: at the top concentration
Excerpt: NIH National Institute of Allergy and Infectious Diseases [NIAID] NIH Chemical Genomics Center [NCGC] MLPCN Grant: None Assay Provider: Xinzhuan Su, NIAID NCGC Assay Overview: Plasmodium falciparum is a virulent malarial parasite that kills 1-2 million people worldwide each year. Transmitted by mosquitoes, the sporozoite form of the parasite enters the blood stream to infect hepatocytes, where they become merozoites that infect red blood cells (erythrocytes). Within erythrocytes, merozoites begin a […] cycle of growth and division, after which the parasite is released to infect new red blood cells. Gametocytes, which form within erythrocytes as well, circulate in the bloodstream and are ingested by the mosquito, thereby completing the life cycle. To profile malarial isolates for differential chemical responses and to identify inhibitors of malarial growth, an assay that measures P. falciparum growth and replication within erythrocytes was employed. This assay uses a DNA binding fluorescent dye (SYBR Green) to detect parasite DNA following cell lysis. Because mature erythrocytes lack DNA, only Plasmodium-derived DNA is detected.
NCGC Assay Protocol Summary: The SYBR Green viability assay was adapted from a method described previously (Plouffe et al., 2008). For screening 3 ul culture medium was dispensed into 1536 well black clear bottom plates (Aurora Biotechnologies) using a Multidrop Combi (Thermo Fisher Scientific Inc.), 23 nL compounds in DMSO were added by a pin tool (Kalypsys), and 5 ul of erythrocytes infected with P. falciparum (0.3% parasitemia, 2.5% hematocrit final concentration) were added. The plates were incubated at 37 C in a humidified incubator in 5% CO2 for 72 h, and 2 ul lysis buffer (20 mM Tris HCl, 10 mM EDTA, 0.16% saponin, 1.6% triton X, 10X SYBR Green I supplied as 10,000X […] by Invitrogen) was added to each well. The plates were mixed for 25 sec with gentle shaking and incubated overnight at room temperature in the dark. The following morning, fluorescence intensity at 485(14) nm excitation and 535(25) nm emission wavelengths was measured on an EnVision (Perkin Elmer) plate reader. Plate reads were normalized relative to the control inhibitor (0.29 uM artemisinin) and vehicle (DMSO) wells present on each plate and then corrected by an algorithm using vehicle-only control plates at the beginning and end of the compound plate stack.
Potency is read from the fitted curve at half-maximal effect.

Row | SMILES | activity, negative = inhibition | Potency
1 | Oc1ccc(Cl)cc1 | -1.87% | 
2 | CC(C)NC(C)C | -2.04% | 
3 | CCOC(=O)CC(SP(=S)(OC)OC)C(=O)OCC (stereo not given) | -0.0501% | 
4 | CCCC(C)(COC(N)=O)COC(N)=O | 1.92% | 
5 | CCC(C)(C)c1ccc(O)cc1 | 1.6% | 
6 | O=C1c2ccccc2C(=O)c2ccccc21 | 0.526% | 
7 | Cc1nnc2n1-c1ccc(Cl)cc1C(c1ccccc1)=NC2 | 0.502% | 
8 | NCCc1ccc(O)cc1 | 2.54% | 
9 | CN1CCC(O)(c2ccc(F)cc2)C(C(=O)c2ccc(F)cc2)C1 (stereo not given) | -11.7% | 
10 | CCC1(c2ccccc2)C(=O)N(COC)C(=O)N(COC)C1=O | 2.22% | 
11 | Cc1ncsc1CCCl | 12.5% | 
12 | CCCCCCC(=O)CCCCCC/C=C/C[C@@H](O)[C@H](O)[C@@](N)(CO)C(=O)O | 2.28% | 
13 | Nc1nc(N)nc(NC2CC2)n1 | 0.336% | 
14 | NNc1ccccc1 | -8.81% | 
15 | O=C1OC(c2ccc(O)c(S(=O)(=O)O)c2)(c2ccc(O)c(S(=O)(=O)O)c2)c2c(Br)c(Br)c(Br)c(Br)c21 | 0.968% | 
16 | NC(=O)c1cc([N+](=O)[O-])cc([N+](=O)[O-])c1 | -4.44% | 
17 | O=C1CN=C(c2ccccc2)c2cc([N+](=O)[O-])ccc2N1 | -1.57% | 
18 | Clc1ccc2c(c1)C(c1ccccc1)=NCc1nncn1-2 | 0.585% | 
19 | c1ccc2c(c1)sc1ccccc12 | 8.01% | 
20 | CN1C[C@H](C(=O)N[C@]2(C)O[C@@]3(O)[C@@H]4CCCN4C(=O)[C@H](Cc4ccccc4)N3C2=O)C=C2c3cccc4[nH]cc(c34)C[C@H]21 |  | 4.26 µM (active)

Row | SMILES | activity, negative = inhibition | Potency
21 | Clc1cccc(SC2CCNCC2)n1 | 9.16% | 
22 | CN1C(=O)COc2c(C(=O)NC3CN4CCC3CC4)cc(Cl)cc21 (stereo not given) | 2.6% | 
23 | Nc1ccc([As](=O)(O)O)cc1 | -6.91% | 
24 | O=C1c2ccccc2C(=O)C1C(=O)C(c1ccccc1)c1ccccc1 | 7.96% | 
25 | C=C(C)[C@H]1CN[C@H](C(=O)O)[C@H]1CC(=O)O | -4.7% | 
26 | CCC1(CC)C(=O)C=CNC1=O | -2.36% | 
27 | O=C1Nc2ccc(Cl)cc2C(c2ccccc2Cl)=NC1O (stereo not given) | 4.36% | 
28 | Nc1ccccc1C(=O)O | 1.37% | 
29 | CN1C(=O)C(O)N=C(c2ccccc2)c2cc(Cl)ccc21 (stereo not given) | 0.451% | 
30 | CN1C(=O)NC(=O)C(C)(C2=CCCCC2)C1=O (stereo not given) |  | inactive
31 | CNC(C)(C)Cc1ccccc1 | 4.37% [at 12.8 µM] | 
32 | COC1CC(=C(c2cccs2)c2cccs2)C[N+](C)(C)C1 (stereo not given) |  | 12 µM (active)
33 | COP(=S)(OC)Oc1ccc(SC)c(C)c1 | -4.19% | 
34 | CN1C(=O)CC(=O)N(c2ccccc2)c2cc(Cl)ccc21 | 2.2% | 
35 | O=c1[nH]oc2c1CCNC2 | 6.96% | 
36 | COP(=S)(OC)Oc1ccc(S(=O)(=O)N(C)C)cc1 | 4.12% | 
37 | CCCCC/C=C\C/C=C\C/C=C\C/C=C\CCCC(=O)NCC(=O)O | 6.81% [at 2.67 µM] | 
38 | C[C@]12CCC(=O)C=C1CC[C@@H]1[C@@H]2CC[C@]2(C)C(=O)CC[C@@H]12 | 5.73% | 
39 | C[C@]12CC[C@@H]3c4ccc(OC(=O)N(CCCl)CCCl)cc4CC[C@H]3[C@@H]1CC[C@@H]2O | -2% | 
40 | O=C(O)CCCc1ccc(N(CCCl)CCCl)cc1 | 1.9% | 
